# From PubChem
# Compounds with a hit are over-represented: about 3.5% of the library has one in this group of screens.
# mHTT CaM bind: disrupts binding of mutant huntingtin to calmodulin | AlphaScreen His-mHTT/GST-CaM binding, luminescence | actives 3.6% (n = 190,000) | inhibition, % at 15 µM | P42858 | AID 1671202;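 note: 0% = both proteins with DMSO and 100% = one protein alone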
# Target sequence (P42858 whole entry, looked up, stated change not applied): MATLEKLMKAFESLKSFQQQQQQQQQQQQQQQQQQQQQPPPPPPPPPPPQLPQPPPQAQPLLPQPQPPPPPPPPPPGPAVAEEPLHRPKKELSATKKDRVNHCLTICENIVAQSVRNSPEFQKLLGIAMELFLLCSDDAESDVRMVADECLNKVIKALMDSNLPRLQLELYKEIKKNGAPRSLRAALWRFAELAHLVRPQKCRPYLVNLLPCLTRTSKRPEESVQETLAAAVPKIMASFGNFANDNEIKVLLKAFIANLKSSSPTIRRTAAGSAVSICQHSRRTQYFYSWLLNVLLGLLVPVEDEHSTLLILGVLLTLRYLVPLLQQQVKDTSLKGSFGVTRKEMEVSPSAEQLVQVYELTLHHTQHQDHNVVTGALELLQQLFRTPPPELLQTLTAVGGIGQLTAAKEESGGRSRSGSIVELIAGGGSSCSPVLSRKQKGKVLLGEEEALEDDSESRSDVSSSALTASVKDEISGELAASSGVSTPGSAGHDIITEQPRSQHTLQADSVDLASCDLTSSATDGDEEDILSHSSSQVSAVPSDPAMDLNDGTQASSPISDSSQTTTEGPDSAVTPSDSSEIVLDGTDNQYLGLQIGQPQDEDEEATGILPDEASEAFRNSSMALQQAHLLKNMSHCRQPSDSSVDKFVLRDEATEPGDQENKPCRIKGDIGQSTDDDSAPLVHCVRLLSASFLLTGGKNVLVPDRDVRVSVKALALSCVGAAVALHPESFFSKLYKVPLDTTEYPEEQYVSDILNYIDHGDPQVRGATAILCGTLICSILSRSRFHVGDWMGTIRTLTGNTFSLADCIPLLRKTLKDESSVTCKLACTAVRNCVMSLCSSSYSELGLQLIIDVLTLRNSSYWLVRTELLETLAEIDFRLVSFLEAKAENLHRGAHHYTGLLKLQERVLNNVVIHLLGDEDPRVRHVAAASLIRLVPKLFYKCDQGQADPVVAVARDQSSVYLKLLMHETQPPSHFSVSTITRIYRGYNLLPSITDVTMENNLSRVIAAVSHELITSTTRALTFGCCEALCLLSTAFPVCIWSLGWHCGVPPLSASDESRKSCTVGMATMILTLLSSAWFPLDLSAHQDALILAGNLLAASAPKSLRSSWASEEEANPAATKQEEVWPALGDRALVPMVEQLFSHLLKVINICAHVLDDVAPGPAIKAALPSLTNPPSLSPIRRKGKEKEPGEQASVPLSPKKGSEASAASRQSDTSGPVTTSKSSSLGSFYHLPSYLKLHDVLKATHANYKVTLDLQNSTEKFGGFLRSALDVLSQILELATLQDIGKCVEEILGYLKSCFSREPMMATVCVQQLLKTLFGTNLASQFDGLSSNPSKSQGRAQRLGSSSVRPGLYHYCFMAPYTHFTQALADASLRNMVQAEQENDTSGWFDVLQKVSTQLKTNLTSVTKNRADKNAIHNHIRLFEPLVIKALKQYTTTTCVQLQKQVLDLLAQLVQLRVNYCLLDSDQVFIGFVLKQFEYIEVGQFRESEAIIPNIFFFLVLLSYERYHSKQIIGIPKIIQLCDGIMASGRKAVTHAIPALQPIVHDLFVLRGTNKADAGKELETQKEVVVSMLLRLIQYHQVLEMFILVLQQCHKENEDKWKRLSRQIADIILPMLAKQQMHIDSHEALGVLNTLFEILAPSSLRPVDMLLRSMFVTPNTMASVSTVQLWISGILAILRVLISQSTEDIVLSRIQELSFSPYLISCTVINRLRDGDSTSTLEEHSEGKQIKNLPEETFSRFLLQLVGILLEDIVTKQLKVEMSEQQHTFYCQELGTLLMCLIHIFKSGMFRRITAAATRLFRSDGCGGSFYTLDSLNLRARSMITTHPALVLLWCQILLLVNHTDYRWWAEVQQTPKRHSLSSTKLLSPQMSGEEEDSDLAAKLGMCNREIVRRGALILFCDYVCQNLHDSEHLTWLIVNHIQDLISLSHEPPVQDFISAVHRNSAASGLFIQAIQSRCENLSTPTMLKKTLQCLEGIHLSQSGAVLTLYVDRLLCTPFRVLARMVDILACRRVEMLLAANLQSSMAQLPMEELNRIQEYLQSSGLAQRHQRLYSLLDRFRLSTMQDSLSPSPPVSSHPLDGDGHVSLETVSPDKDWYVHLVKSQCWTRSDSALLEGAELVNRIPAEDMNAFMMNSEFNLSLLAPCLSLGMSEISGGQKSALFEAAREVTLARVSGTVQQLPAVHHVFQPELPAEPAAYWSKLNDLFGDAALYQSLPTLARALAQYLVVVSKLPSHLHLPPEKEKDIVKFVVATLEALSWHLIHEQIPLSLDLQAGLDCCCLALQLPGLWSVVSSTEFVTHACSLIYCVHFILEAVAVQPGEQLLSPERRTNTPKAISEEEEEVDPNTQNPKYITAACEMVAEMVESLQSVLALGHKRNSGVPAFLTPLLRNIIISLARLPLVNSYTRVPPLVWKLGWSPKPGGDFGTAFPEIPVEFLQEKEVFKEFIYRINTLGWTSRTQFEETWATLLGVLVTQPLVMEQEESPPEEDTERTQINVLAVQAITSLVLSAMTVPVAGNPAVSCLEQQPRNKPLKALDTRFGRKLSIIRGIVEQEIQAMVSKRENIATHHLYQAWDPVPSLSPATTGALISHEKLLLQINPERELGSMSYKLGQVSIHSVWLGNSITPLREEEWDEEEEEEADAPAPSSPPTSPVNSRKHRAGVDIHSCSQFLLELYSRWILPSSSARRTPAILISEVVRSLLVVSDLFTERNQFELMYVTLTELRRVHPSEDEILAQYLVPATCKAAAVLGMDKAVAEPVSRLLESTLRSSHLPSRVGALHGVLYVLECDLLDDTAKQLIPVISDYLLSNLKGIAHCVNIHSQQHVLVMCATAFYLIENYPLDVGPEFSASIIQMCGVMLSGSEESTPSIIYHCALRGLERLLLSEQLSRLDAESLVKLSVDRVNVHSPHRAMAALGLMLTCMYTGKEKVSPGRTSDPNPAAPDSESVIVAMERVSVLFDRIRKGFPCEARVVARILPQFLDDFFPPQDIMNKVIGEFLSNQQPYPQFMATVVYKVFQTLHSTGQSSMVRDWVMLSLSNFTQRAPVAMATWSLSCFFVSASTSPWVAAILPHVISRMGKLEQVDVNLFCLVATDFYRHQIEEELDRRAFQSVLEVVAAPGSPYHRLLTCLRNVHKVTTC
# Pf apPOL inh: Pf-apPOL DNA polymerase inhibition. Recombinant Pf-apPOL, molecular beacon fluorescence, 1.5 h. inhibition, % at 10 µM. actives 0.25% (n = 210,000)
# An asterisk follows results filed as active; / = not tested or not shown; ! = not confirmed by another sample. Cut-off read from the data, not from the text of the source: active = inhibition above about 50%; inactive = the rest.
SMILES,mHTT CaM bind,Pf apPOL inh
Cc1c(Cl)cccc1NC(=O)C(CC(=O)O)Cc1ccc(Cl)cc1 (configuration not stated),5,-10
Cc1cc2c(N3CCC(C(=O)Nc4ccc(C)c(F)c4)CC3)nccc2s1,7,-1
O=C(O)c1cnn2cccnc12,9,-1
O=c1c([N+](=O)[O-])c(Cl)c2ccccc2n1-c1ccccc1,100*,-2
Cn1c(=O)n(-c2ccc(S(N)(=O)=O)cc2)c(=O)n1C,4,-2
OC(C#Cc1ccccc1)C#CC(O)(c1ccccc1)c1ccccc1 (configuration not stated),98*,4
CC1(C)C(C=C(Cl)Cl)C1C(=O)Nc1sc2c(c1C#N)CCC2 (configuration not stated),1,-1
CC1C2NC(=O)N(Cc3ccccc3)C1(C)Oc1ccccc12 (configuration not stated),68*,0
CC(C)(C)CC(C)(C)N=C1Nc2ccc(Cl)cc2NC12C[C@H]1CCC(=O)N3CC[C@@H](C2)[C@@H]13 (some centres not stated),95*,-3
Cc1ccc(C2=NN(C(=O)CN3CCOCC3)C(c3ccccc3F)C2)cc1 (configuration not stated),40,-6
Cc1ccc(N=Cc2nc(-c3ccc(Br)cc3)oc2O)c(Br)c1,-4,0
CN1CCN(c2ccc(C(=O)c3ccc(Br)cc3)cc2[N+](=O)[O-])CC1,57*,4
COc1ccc(Br)c(C(=O)NC2CC(O)C(CO)C2)c1 (configuration not stated),0,-2
Cc1cc(NC(=O)Cc2csc(NC(=O)c3ncccn3)n2)no1,100*,-2
COc1ccc(OC)c2sc(N(CCN(C)C)C(=O)c3cccc(SC)c3)nc12,18,2
CCc1nn(-c2ccc(OC)cc2)c(CC)c1C(=O)N1CCOCC1,1,0
O=C1c2ccccc2C(=O)c2c1oc1c3c(ccc21)OCN(Cc1ccccn1)C3,100*,-6
Cc1nc2c(C(=O)NC3CCCCC3)cnn2c(C)c1Cc1cccc(Br)c1,43,-4
Cc1ccc(F)cc1NC(=O)c1cccnc1N(C)C,-4,2
NS(=O)(=O)C#Cc1ccccc1,-9,-3
O=C(Nc1c2c(nn1-c1ccc(Oc3ccccc3)cc1)CSC2)c1ccco1,96*,-9
Cc1ccc(S(=O)(=O)N2CCc3ccccc32)cc1[N+](=O)[O-],13,-1
CCOc1ccc(-c2n[nH]c(C)c2Oc2ccc(F)cc2)c(O)c1,26,-1
CCN1C(=O)c2cccc3c(NC(=O)c4ccccc4[N+](=O)[O-])ccc1c23,2,1
CCc1c(O)nc(SCC(=O)Nc2nc3ccccc3s2)[nH]c1=O,3,1
SMILES,mHTT CaM bind,Pf apPOL inh
O=C(CC1CCCCC1)N1CCOCC1CO (configuration not stated),-1,-6
O=C1c2ccc([N+](=O)[O-])cc2C(=O)N1Cc1nc2ccccc2c(=O)o1,-1,-2
COc1ccc(-c2coc3c4c(ccc3c2=O)OCN(C2CC(C)(C)NC(C)(C)C2)C4)cc1OC,2,-5
C=CCn1cc(/C=C2\C(=O)NC(=O)N(c3ccc4c(c3)OCO4)C2=O)c2ccccc21,9,1
Cc1cccc(-n2ccnc2SCC(=O)Nc2ccc(F)cc2F)c1C,25,10
Cc1ccc(C(=O)N2CCN(C(C(=O)N3CCSCC3)C3CCCC3)CC2)cc1 (configuration not stated),12,-2
COc1ccc(NC(=O)Cn2ccc3c(=O)[nH]ccc32)cc1,18,53*
Cc1nnc(NC(=O)CSc2nnc(-c3ccco3)c(-c3ccco3)n2)s1,67*,-1
O=C(Nc1cccc(-c2ccc3nnc(-c4cccnc4)n3n2)c1)c1ccc(F)cc1F,80*,-3
Cc1ccsc1C1C2=C(CC(C)(C)CC2=O)Nc2ncnn21 (configuration not stated),87*,1
Cc1cccc(-n2ccnc2SCC(=O)Nc2cccc(C(F)(F)F)c2)c1,49,-5
CCOc1ccc2nc(C)cc(Nc3ccc(C)c(Cl)c3)c2c1,95*,-12
Cc1ccccc1N1CCN(C(=O)c2cn3c(n2)CCCC3)CC1,30,-3
Oc1c(C(Nc2ccccn2)c2ccc(F)cc2)ccc2cccnc12 (configuration not stated),98*,-8
COc1ccc2[nH]cc(CN3CCC(C(=O)NC4CCCc5ccccc54)CC3)c2c1 (configuration not stated),69*,0
c1ccc(-c2csc(NCc3ccco3)n2)cc1,24,-9
COc1ccccc1C1C(C(=O)Nc2ccc(F)cc2F)=C(C)NC2=C1C(=O)CCC2 (configuration not stated),5,8
N#CC1=C(N)Oc2n[nH]c(C34CC5CC(CC(C5)C3)C4)c2C1c1ccc(O)cc1 (configuration not stated),29,8
O=C(NCc1ccccc1F)c1cc2n(n1)CCCN(Cc1ccc(Cl)cc1)C2=O,6,0
COc1cc(OC)c(CNc2ccc3c(c2)CCC3)cc1Br,85*,1
Cc1ccc(N2C(=O)CSC2c2cccs2)cc1Cl (configuration not stated),-7,-10
O=[N+]([O-])c1ccc2nc(/C=C/c3ccco3)[nH]c2c1,59*,0
Cc1ccc(C2CC(c3ccccc3O)=NC3(CCN(C)CC3)N2)cc1 (configuration not stated),38,6
CC1=NOC(=O)/C1=C/c1ccc(N2CCOCC2)cc1,16,5
Cc1ccccc1NC(=O)N1CCC2(CC1)Nc1cc(F)ccc1-n1cccc12,35,-5
SMILES,mHTT CaM bind,Pf apPOL inh
COc1ccc(OC)c(S(=O)(=O)NCCC2CCN(C(=O)c3ccccc3)CC2)c1,63*,1
CCCN1C(=O)c2ccccc2CC1(C)C(=O)NCc1ccc(OC)cc1 (configuration not stated),-10,-5
Cc1c(CCCN)c2ccccc2n1-c1ccccc1,50*,-6
O=C1c2ccccc2C(=O)c2c1oc1c3c(ccc21)OCN(C1CCS(=O)(=O)C1)C3 (configuration not stated),91*,69*!
CC1(C)CC(CCN(Cc2ccccc2)C(=O)c2ccco2)(c2ccccc2)CCO1 (configuration not stated),26,-1
CCn1cc(/C=C2\C(=O)NC(=O)N(c3ccc(F)cc3)C2=O)c2ccccc21,8,-4
O=C(C(=O)N1CCOCC1)c1c(-c2ccccc2)cc2ccccn12,2,-6
CC(C)(C)N=C1Nc2ccccc2CNC12CCN(C(=O)Cc1ccccc1F)C2 (configuration not stated),53*,-10
O=C(c1ccc(F)cc1)N1CCCC2(CC(c3ccc(Cl)cc3)=CO2)C1 (configuration not stated),-5,-4
Cc1ccnc(N2CCC(C(=O)N3CCN(c4cccc(C(F)(F)F)c4)CC3)CC2)n1,6,-2
CCC1(C)Oc2ccccc2C2CC(c3ccccc3)=NN21 (configuration not stated),44,0
CCOC(=O)N1CCN(C(=O)C2CC(c3ccc(OC)c(OC)c3)=NO2)CC1 (configuration not stated),-1,-5
CCOc1ccccc1NC(=O)CCN1CCN(C2c3ccccc3-c3ccccc32)CC1,57*,0
C/C=C/C=C/C(=O)Nc1ccc(-c2nc3ccc(NC(=O)/C=C/C=C/C)cc3[nH]2)cc1,36,0
COc1cc(OC)c(OC)cc1C=C1Oc2c(ccc(O)c2CN2CCCCCC2)C1=O,26,0
CCOc1ccc(N2CC(c3nnc(NC(=O)c4ccc(Cl)cc4)o3)CC2=O)cc1 (configuration not stated),9,-2
Cc1ccc(C2C(C#N)=C(N)Oc3c2ccc2cccnc32)cc1 (configuration not stated),58*,-5
O=C(Cc1ccc(Br)cc1)Nc1ncc([N+](=O)[O-])s1,12,-3
Cc1c(NC(=O)c2ncn[nH]2)cccc1-c1nc2cc(Cl)ccc2o1,53*,8
Cc1ccnc(NS(=O)(=O)c2ccc(NC(=O)c3ccc(-n4ccnc4)nn3)cc2)n1,-12,5
O=C1C(=O)N(Cc2ccccc2)c2ccc(Br)cc21,48,5
CCOc1ccc(C(=O)N2CCCN(C3CCN(CC4CC4)C3=O)CC2)cc1 (configuration not stated),12,-1
